This passage reports AC50 and outcome results from PubChem BioAssay (EPA / NIEHS).

For assay [1], the target named is bovine Dopamine Receptor (DR), Non-selective Binding, DRD1 (gene 281125) (UniProt Q95136). In words: NVS_GPCR_bDR_NonSelective: NovaScreen (NVS) G Protein-Coupled Receptor Assay for bovine Dopamine Receptor (DR), Non-selective Binding (AID 2283241). A digest of the protocol:
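Filter-based radioligand binding with bovine striatal membrane, incubated 1 h; DMSO as negative baseline. Initial duplicate single-point test at 25 uM preceded concentration series for actives.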

Assay [2] relates to bovine Histamine 1 Receptor (H1), gene 281231. Kind of assay: NVS_GPCR_bH1: NovaScreen (NVS) G Protein-Coupled Receptor Assay for bovine Histamine 1 Receptor (H1) (AID 2283246). The essentials: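 Hits from a 25 uM duplicate primary screen were retested in concentration series (top 50 uM); binding measured as scintillation-counted displacement of radioligand from bovine cerebellar membranes after 1 h, normalised to DMSO.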

Assay [3] concerns the target human Serotonin, 5-Hydroxytryptamine Receptor 2A (5HT2A), HTR2A (gene 3356) (UniProt P28223). In words: NVS_GPCR_h5HT2A: NovaScreen (NVS) G Protein-Coupled Receptor Assay for human Serotonin, 5-Hydroxytryptamine Receptor 2A (5HT2A) (AID 2283249). The essentials: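 Radioligand displacement on human cortex tissue extract, counted by filtration and scintillation 1.5 h post-dosing. Initial single-concentration screen at 25 uM in duplicate, concentration series in follow-up; DMSO as baseline.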

Assay [4] relates to guinea pig Muscarinic, Peripheral (Mperiperal) Receptor, Non-selective Binding, gene 100379235. In words: NVS_GPCR_gMPeripheral_NonSelective: NovaScreen (NVS) G Protein-Coupled Receptor Assay for guinea pig Muscarinic, Peripheral (Mperiperal) Receptor, Non-selective Binding (AID 2283250). The essentials:
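Screened in duplicate at 25 uM, hits retested in concentration series to 50 uM max, using bladder membrane radioligand displacement from guinea pig. Filtration and scintillation counting 1 h post-dose, fitted relative to DMSO.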

Assay [5] concerns the target human Serotonin, 5-Hydroxytryptamine Receptor 5A (5HT5A), HTR5A (gene 3361) (UniProt P47898). In words: NVS_GPCR_h5HT5A: NovaScreen (NVS) G Protein-Coupled Receptor Assay for human Serotonin, 5-Hydroxytryptamine Receptor 5A (5HT5A) (AID 2283251). A digest of the protocol: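 Membranes from HEK293 cells, radioligand binding read by filtration and scintillation after 1 h. Single-concentration duplicate testing at 25 uM, then concentration-response for actives; positive-direction fitting relative to DMSO.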

For assay [6], the target named is human Serotonin, 5-Hydroxytryptamine Receptor 6 (5HT6), HTR6 (gene 3362) (UniProt P50406). Kind of assay: NVS_GPCR_h5HT6: NovaScreen (NVS) G Protein-Coupled Receptor Assay for human Serotonin, 5-Hydroxytryptamine Receptor 6 (5HT6) (AID 2283253). A digest of the protocol:
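Filter scintillation counting of radioligand displacement from HEK293-expressed 5HT6, 1 hour post-dose, with loss of signal relative to DMSO. Single 25 uM duplicates first, with concentration series for confirmation.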

For assay [7], the target named is human Serotonin, 5-Hydroxytryptamine Receptor 7 (5HT7), HTR7 (gene 3363) (UniProt P34969). Kind of assay: NVS_GPCR_h5HT7: NovaScreen (NVS) G Protein-Coupled Receptor Assay for human Serotonin, 5-Hydroxytryptamine Receptor 7 (5HT7) (AID 2283255).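 Note: hits reduce specific radioligand binding relative to DMSO.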 A digest of the protocol: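 Filter-bound radioactivity counted after 1 h, with loss of specific radioligand binding fitted against DMSO. Membrane protein came from CHO cells expressing human 5HT7. Chemicals were tested first at 25 uM in duplicate, then in concentration series if active.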
human Serotonin, 5-Hydroxytryptamine Receptor 7 (5HT7), HTR7 (gene 3363), sequence (P34969 whole entry, looked up): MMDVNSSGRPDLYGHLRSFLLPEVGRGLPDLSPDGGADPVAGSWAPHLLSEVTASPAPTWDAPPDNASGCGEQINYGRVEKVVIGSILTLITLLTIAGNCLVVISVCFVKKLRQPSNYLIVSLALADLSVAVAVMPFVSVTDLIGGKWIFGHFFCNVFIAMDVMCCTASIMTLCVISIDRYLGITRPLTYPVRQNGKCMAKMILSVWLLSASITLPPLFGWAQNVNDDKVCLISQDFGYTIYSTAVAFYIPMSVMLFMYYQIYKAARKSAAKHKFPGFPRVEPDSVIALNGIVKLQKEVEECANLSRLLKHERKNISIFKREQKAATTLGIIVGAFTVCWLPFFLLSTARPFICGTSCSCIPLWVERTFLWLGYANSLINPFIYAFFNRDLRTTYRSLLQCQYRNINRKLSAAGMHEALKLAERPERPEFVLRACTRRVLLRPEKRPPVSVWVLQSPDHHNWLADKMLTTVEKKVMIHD

Assay [8] concerns the target human Adrenergic, Alpha 2A Receptor (Adra2A), ADRA2A (gene 150) (UniProt P08913). In words: NVS_GPCR_hAdra2A: NovaScreen (NVS) G Protein-Coupled Receptor Assay for human Adrenergic, Alpha 2A Receptor (Adra2A) (AID 2283257). A digest of the protocol: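 Displacement of a specific radioligand from HT29 membrane protein was counted by filter scintillation after 1 h. Compounds were screened in duplicate at 25 uM, and actives were retested in concentration series. Fitting was positive-direction against DMSO.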

In assay [9] the target is human Adenosine A1 Receptor (AdoRA1), ADORA1 (gene 134) (UniProt P30542). In words: NVS_GPCR_hAdoRA1: NovaScreen (NVS) G Protein-Coupled Receptor Assay for human Adenosine A1 Receptor (AdoRA1) (AID 2283254). The essentials: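 Hum. cortical membranes + radioligand, cmpd 1 h; filtration, scintillation count. Readout = decrease vs DMSO. Primary 25 uM dup; hits → conc. series.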
human Adenosine A1 Receptor (AdoRA1), ADORA1 (gene 134), sequence (P30542 whole entry, looked up): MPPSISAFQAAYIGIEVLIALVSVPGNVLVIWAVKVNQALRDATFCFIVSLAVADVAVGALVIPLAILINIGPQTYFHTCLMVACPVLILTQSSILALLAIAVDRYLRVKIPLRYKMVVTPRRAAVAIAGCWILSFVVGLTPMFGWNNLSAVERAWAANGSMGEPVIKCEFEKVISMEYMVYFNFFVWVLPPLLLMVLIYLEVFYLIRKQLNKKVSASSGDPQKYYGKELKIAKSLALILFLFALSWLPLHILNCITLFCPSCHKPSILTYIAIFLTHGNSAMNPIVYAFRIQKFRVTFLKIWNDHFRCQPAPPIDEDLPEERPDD

Assay [10] deals with guinea pig Leukotriene B4 Receptor (LTB4), gene 100379538. Kind of assay: NVS_GPCR_gLTB4: NovaScreen (NVS) G Protein-Coupled Receptor Assay for guinea pig Leukotriene B4 Receptor (LTB4) (AID 2283247). The essentials: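 Membranes from guinea pig spleen incubated 2 h with radioligand and compound; bound counts measured by filtration and scintillation. Screened first at 25 uM in duplicate, then actives titrated to a 50 uM top concentration relative to DMSO.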

Assay [11] concerns the target guinea pig Opioid, Kappa 1 Receptor (OpiateK), OPRK1 (gene 100135587) (UniProt P41144). Kind of assay: NVS_GPCR_gOpiateK: NovaScreen (NVS) G Protein-Coupled Receptor Assay for guinea pig Opioid, Kappa 1 Receptor (OpiateK) (AID 2283252).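 Note: radioligand displacement from kappa opioid receptor in guinea pig cerebellar membranes; active means reduced radioligand binding relative to DMSO.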 A digest of the protocol:
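Radioligand competition binding using guinea pig cerebellum membrane fraction; 2 h exposure; filter radiodetection. Single concentration 25 uM (duplicate), follow-up concentration-response for actives.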

Assay [12] has as its target Adenosine receptor A1 (Bos taurus) (UniProt P28190). In words: NVS_GPCR_bAdoR_NonSelective: NovaScreen (NVS) G Protein-Coupled Receptor Assay for bovine Adenosine Receptor (AdoR), Non-selective Binding (AID 2283244). The essentials:
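Cell-free binding with membranes from bovine striatum: radioligand displaced by test chemical, read after 1 h by filtration and scintillation. Single-point 25 uM duplicate primary, 50 uM top concentration in follow-up curves, DMSO baseline.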

Assay [13] is described as follows: NVS_GPCR_bNPY_NonSelective: NovaScreen (NVS) G Protein-Coupled Receptor Assay for bovine Neuropeptide Y (NPY) Receptor, Non-selective Binding (AID 2283245). The essentials: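 Displacement of radioligand from bovine hippocampal membrane receptors, read by filtration and scintillation counting after 1 hour. Concentration-response to a top of 50 uM followed a 25 uM duplicate primary screen. Loss of signal versus DMSO.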

Assay [14] deals with guinea pig Leukotriene D4 Receptor (LTD4), CYSLTR1 (gene 100135514) (UniProt Q2NNR5). In words: NVS_GPCR_gLTD4: NovaScreen (NVS) G Protein-Coupled Receptor Assay for guinea pig Leukotriene D4 Receptor (LTD4) (AID 2283248). A digest of the protocol:
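Guinea pig lung membrane preparation; bound radioligand measured by filter scintillation after 1 h, loss of signal versus DMSO marking displacement. Compounds tested at 25 uM in duplicate, hits retested to max 50 uM.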

The target in assay [15] is sheep Cyclooxygenase-1 (Cox1), PTGS1 (gene 443551) (UniProt P05979). Kind of assay: NVS_ENZ_oCOX1: NovaScreen (NVS) Enzymatic Assay for sheep Cyclooxygenase-1 (Cox1) (AID 2283239).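 Note: actives reduce cyclooxygenase activity so potencies are for inhibitors.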 A digest of the protocol:
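COX1 from ovine seminal vesicles, activity read colorimetrically about 0.66 h after dosing. Primary screen in duplicate at 25 uM; actives retested in concentration series; loss of signal fitted versus DMSO.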

As usually defined, the AC50 is the concentration at which the activity in the assay is half-maximal.

Results filed as inconclusive are left out. Activity calls are given as the source filed them. Rule for the calls: active = hit-call score of the fitted dose curve at least 0.9, where 1 is the maximum; inconclusive = response in the unintended direction; inactive = score below 0.9.

human Serotonin, 5-Hydroxytryptamine Receptor 6 (5HT6), HTR6 (gene 3362), sequence (P50406 whole entry, looked up): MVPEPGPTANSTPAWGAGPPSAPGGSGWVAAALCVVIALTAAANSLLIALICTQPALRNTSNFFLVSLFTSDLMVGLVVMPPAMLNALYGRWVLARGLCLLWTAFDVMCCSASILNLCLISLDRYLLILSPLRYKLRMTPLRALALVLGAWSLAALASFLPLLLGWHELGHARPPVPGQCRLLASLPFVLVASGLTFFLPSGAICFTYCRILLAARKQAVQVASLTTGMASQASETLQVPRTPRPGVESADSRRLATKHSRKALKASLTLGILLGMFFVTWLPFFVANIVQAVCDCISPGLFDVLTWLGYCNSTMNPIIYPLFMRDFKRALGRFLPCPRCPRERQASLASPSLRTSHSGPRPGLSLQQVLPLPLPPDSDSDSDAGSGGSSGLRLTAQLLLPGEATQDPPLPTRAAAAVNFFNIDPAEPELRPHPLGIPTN
guinea pig Opioid, Kappa 1 Receptor (OpiateK), OPRK1 (gene 100135587), sequence (P41144 whole entry, looked up): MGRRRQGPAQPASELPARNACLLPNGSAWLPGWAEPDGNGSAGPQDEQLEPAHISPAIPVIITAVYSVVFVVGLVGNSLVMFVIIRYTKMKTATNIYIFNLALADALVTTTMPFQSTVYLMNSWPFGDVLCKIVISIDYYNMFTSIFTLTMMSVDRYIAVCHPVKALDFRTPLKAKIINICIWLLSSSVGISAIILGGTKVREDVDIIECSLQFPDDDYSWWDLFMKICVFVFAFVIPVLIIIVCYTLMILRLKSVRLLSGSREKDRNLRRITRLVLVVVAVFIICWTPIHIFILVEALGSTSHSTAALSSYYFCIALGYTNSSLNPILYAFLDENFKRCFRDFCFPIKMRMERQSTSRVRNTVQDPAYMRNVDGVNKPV
human Serotonin, 5-Hydroxytryptamine Receptor 5A (5HT5A), HTR5A (gene 3361), sequence (P47898 whole entry, looked up): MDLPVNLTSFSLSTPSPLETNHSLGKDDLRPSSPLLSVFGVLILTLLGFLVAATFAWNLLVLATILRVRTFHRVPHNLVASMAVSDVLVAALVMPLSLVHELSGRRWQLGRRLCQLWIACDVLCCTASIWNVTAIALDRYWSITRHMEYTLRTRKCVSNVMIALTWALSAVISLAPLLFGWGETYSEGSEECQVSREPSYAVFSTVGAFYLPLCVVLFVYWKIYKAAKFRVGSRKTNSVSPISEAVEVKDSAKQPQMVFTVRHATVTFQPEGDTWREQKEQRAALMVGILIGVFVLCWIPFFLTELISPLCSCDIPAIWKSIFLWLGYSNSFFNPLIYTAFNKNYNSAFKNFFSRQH
human Serotonin, 5-Hydroxytryptamine Receptor 2A (5HT2A), HTR2A (gene 3356), sequence (P28223 whole entry, looked up): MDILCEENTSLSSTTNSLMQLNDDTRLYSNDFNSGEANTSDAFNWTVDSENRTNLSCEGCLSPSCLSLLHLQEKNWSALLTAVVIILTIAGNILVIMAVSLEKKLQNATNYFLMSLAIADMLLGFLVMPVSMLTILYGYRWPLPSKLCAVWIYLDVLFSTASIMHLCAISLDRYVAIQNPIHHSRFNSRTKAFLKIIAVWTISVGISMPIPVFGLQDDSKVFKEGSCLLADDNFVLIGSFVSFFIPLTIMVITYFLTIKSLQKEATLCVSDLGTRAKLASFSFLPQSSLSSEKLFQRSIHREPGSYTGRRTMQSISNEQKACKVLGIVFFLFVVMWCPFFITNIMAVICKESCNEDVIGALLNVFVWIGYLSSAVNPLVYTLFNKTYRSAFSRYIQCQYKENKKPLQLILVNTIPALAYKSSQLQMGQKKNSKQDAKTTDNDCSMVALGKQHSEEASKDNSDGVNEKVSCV
human Adrenergic, Alpha 2A Receptor (Adra2A), ADRA2A (gene 150), sequence (P08913 whole entry, looked up): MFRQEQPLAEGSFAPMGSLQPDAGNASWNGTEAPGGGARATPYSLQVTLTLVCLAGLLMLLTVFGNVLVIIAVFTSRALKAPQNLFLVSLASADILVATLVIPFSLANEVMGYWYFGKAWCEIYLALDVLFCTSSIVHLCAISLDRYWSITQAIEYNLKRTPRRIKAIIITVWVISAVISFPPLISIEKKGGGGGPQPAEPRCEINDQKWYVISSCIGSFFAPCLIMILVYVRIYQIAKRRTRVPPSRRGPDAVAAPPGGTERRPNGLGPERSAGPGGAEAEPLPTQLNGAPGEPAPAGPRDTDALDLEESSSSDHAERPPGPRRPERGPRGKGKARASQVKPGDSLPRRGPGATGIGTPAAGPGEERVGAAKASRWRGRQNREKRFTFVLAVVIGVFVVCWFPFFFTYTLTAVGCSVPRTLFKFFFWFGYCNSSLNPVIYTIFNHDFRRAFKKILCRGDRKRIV
Adenosine receptor A1 (Bos taurus), sequence (P28190 whole entry, looked up): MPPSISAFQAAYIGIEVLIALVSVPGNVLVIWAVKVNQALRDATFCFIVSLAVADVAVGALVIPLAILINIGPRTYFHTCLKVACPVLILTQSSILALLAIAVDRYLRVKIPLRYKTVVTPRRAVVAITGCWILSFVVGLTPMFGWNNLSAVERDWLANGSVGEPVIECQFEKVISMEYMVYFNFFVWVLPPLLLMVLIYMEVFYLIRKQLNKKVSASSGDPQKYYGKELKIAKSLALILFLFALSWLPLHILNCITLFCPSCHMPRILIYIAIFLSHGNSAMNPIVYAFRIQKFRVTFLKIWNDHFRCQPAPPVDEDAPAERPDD
bovine Dopamine Receptor (DR), Non-selective Binding, DRD1 (gene 281125), sequence (Q95136 whole entry, looked up): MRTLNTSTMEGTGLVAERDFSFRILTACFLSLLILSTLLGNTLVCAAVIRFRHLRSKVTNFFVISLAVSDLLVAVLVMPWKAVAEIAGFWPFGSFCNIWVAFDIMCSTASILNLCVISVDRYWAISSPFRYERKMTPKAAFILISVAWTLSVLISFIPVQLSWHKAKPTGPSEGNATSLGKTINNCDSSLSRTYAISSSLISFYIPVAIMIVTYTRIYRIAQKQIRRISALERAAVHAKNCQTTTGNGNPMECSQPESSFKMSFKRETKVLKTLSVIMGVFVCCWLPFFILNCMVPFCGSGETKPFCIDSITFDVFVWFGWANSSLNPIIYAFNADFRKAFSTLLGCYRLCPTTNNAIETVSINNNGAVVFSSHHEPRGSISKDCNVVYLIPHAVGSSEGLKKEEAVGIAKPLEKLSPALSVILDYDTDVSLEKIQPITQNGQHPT
sheep Cyclooxygenase-1 (Cox1), PTGS1 (gene 443551), sequence (P05979 whole entry, looked up): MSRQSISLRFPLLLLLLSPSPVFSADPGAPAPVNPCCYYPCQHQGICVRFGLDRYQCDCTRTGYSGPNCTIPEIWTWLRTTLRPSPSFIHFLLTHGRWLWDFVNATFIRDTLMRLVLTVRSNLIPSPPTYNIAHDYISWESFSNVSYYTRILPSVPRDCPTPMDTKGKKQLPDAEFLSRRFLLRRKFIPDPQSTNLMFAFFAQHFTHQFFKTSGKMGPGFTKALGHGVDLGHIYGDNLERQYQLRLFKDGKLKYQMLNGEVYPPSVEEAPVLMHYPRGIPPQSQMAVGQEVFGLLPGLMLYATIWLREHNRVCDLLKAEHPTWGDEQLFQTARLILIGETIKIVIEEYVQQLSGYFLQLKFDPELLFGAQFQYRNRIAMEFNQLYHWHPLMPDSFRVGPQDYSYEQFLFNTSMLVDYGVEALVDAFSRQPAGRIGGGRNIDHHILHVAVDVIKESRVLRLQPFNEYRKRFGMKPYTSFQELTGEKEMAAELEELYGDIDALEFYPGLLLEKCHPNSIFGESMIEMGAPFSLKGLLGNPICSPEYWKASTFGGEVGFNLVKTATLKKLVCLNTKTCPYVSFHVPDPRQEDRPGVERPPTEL
guinea pig Leukotriene D4 Receptor (LTD4), CYSLTR1 (gene 100135514), sequence (Q2NNR5 whole entry, looked up): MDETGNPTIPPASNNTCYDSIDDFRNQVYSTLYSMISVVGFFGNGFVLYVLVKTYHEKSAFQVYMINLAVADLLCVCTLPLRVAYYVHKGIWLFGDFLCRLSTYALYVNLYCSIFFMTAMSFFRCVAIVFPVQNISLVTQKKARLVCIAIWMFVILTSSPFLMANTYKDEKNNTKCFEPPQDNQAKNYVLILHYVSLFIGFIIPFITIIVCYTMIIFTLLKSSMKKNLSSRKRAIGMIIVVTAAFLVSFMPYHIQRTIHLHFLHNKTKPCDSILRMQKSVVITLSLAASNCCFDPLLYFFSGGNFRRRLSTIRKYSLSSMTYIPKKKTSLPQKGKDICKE

Take `NC(=O)Cn1c(=O)cc(CCN2CCN(c3nccc4sccc34)CC2)c2ccc(F)cc21`: the AC50 is 1.26 µM (active) in assay [1]; 0.777 µM (active) in assay [2]; 0.00229 µM (active) in assay [3]; 0.834 µM (active) in assay [5]; 0.214 µM (active) in assay [6]; 0.0155 µM (active) in assay [7]. Also, in assay [8], the AC50 is 2.03 µM (active). The compound was called inactive in [4].
Consider `COc1ccc2c(c1)c(CC(=O)O)c(C)n2C(=O)c1ccc(Cl)cc1`, for which, in [4], the outcome was inactive.
For `O=C(N[C@@H](Cc1ccccc1)[C@@H](O)C(=O)N1C[C@@H](O)[C@@H](O)C1)c1cc2cc(Cl)ccc2[nH]1`, the AC50 in assay [9] was 16 µM (active).
In the case of `Nc1ccc(S(=O)(=O)c2ccc(N)cc2)cc1`, in assay [6], the half-maximal activity concentration (AC50) was 1.2 µM (active).
With `COCCOC[C@H](CC1(C(=O)NC2CCC(C(=O)O)CC2)CCCC1)C(=O)Oc1ccc2c(c1)CCC2` (stereo partly drawn), the call in assay [10] and in assay [11] was inactive.
As for `CCc1c(C(=O)NN2CCCCC2)nn(-c2ccc(Cl)cc2Cl)c1-c1ccc(Br)cc1`, in [12], the outcome was inactive. For the same compound, the AC50 in [11] is 9.97 µM (active).
As to `C[C@]12C=CC(=O)C=C1CC[C@@H]1[C@@H]2C(=O)C[C@@]2(C)[C@H]1CC[C@]2(O)C(=O)CO`, in assay [2], the outcome was inactive.
For `Oc1ccc2c(c1)OC[C@@H](N1CCC(O)(c3ccc(F)cc3)CC1)[C@H]2O`, the compound was classed as inactive in assay [3], in assay [6], in assay [9] and in assay [8].
In the case of `CN1CCN(Cc2cc(-c3ccc4[nH]c(=O)oc4c3)co2)[C@@H](c2ccc(F)cc2)C1`, the result in assay [4] and in assay [11] was inactive. The half-maximal activity concentration (AC50) in assay [5] was 9.14 µM (active); in [6] it was 2.5 µM (active); in assay [7], 15.6 µM (active).
`C1CCC(SSC2CCCCC2)CC1`: the call in assay [1] was inactive.
As for `Cc1ccc(N(C)C)cc1`, the call in assay [12] was inactive.
Regarding `CCCCCCOCCO`, in [13], the call was inactive.
As for `CNC(=O)[C@H]1O[C@@H](n2cnc3c(NCc4cc(Cl)ccc4OCc4cc(C)no4)ncnc32)[C@H](O)[C@@H]1N`, the AC50 in assay [10] is 25 µM (active).
As for `Cc1nc(-c2ccc3c(c2)CCN(CCC2CCC(NC(=O)/C=C/c4ccc(F)cc4)CC2)CC3)no1` (stereo not drawn), the figures for the AC50 in assay [4] and in assay [11] were 0.483 µM (active) and 0.262 µM (active), respectively.
For `CCCCCCCC=O`, the half-maximal activity concentration (AC50) in assay [14] was 0.613 µM (active).
For the compound `NS(=O)(=O)c1cc2c(cc1Cl)NCNS2(=O)=O`, the call in assay [6] was inactive.
Take `Nc1nc(N)c2nc(CNc3ccc(C(=O)N[C@@H](CCC(=O)O)C(=O)O)cc3)cnc2n1`: the figures for the AC50 in assay [15] and in assay [5] were 1.66 µM (active) and 6.28 µM (active), respectively.
Turning to `NCCO`, the call in [6] was inactive.
As for `CNCc1cc(F)ccc1Oc1ccc(Cl)c(Cl)c1`, the AC50 in assay [4] was 25 µM (active); in assay [11], 12.7 µM (active).
